Here are results for ten molecules from PubChem BioAssay (NCI).

This is part of a sample that, as a whole, favours compounds with a hit. Of some 83,000 tested, about 20% had one in any assay.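 Assay: single dose, 48 h. Readout: percent growth (0 = no net growth; negative = cell death). Active: <10.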 Values without a mark were called inactive. Calls of active or inactive are those of the source.

Holding throughout (assay): NCI-60 one-dose screen, 48 h (100 = growth as untreated, 0 = no growth, -100 = all killed)
One experiment relates to OVCAR-8 ovarian. Particulars: 10 µM unless noted.
Another experiment relates to OVCAR-5 ovarian. Particulars: 10 µM unless noted.
For another experiment, the system named is OVCAR-4 ovarian. Particulars: 10 µM unless noted.
The subject of the next experiment is SK-OV-3 ovarian. Particulars: 10 µM unless noted.
The test system of a further experiment is IGROV1 ovarian. Particulars: 10 µM unless noted.
A further experiment has as its system OVCAR-3 ovarian. Particulars: 10 µM unless noted.
The subject of a further experiment is HS 578T breast. Particulars: 10 µM unless noted.
The next experiment relates to NCI/ADR-RES ovarian. Particulars: 10 µM unless noted.
The subject of a further experiment is T-47D breast. The following applies: 10 µM unless noted.
Another experiment deals with BT-549 breast. The following applies: 10 µM unless noted.
Another experiment concerns MDA-MB-435 melanoma. The following applies: 10 µM unless noted.
A further experiment has as its system SW-620 colon. Particulars: 10 µM unless noted.
A further experiment relates to MCF7 breast. The following applies: 10 µM.
The test system of another experiment is HCT-116 colon. The following applies: 10 µM unless noted.
The test system of the next experiment is HCC-2998 colon. Particulars: 10 µM unless noted.
In another experiment the test system is KM12 colon. The following applies: 10 µM unless noted.
A further experiment has as its system RPMI-8226 leukemia. The following applies: 10 µM unless noted.

Take `CCOC(=O)c1sc(-c2ccc(OS(=O)(=O)c3cccs3)c(C=O)c2)nc1C`: the growth in the experiment with OVCAR-8 ovarian is -5.05% (active); in the experiment with OVCAR-5 ovarian, 33.1%; in the experiment on OVCAR-4 ovarian it was 4.5% (active); with SK-OV-3 ovarian, 123%; with IGROV1 ovarian, -36.2% (active); in the experiment with OVCAR-3 ovarian it was -9.03% (active). For the same molecule, the growth is 11.2% with HS 578T breast; -2.63% (active) with NCI/ADR-RES ovarian; 19.1% in the experiment on T-47D breast; -7.24% (active) in the experiment with BT-549 breast; -15.1% (active) in the experiment on MDA-MB-435 melanoma; 8.51% (active) in the experiment on SW-620 colon. Besides, the growth in the experiment with MCF7 breast is -21.7% (active); in the experiment with HCT-116 colon it was 2.95% (active); in the experiment with HCC-2998 colon, 46.4%; with KM12 colon, 0.602% (active).

In the case of `O=C1NC(=O)C(=Cc2cn(Cc3cn(Cc4ccc(Cl)cc4Cl)nn3)c3ccccc23)C(=O)N1`, the growth in the experiment on OVCAR-8 ovarian was 83%; in the experiment on OVCAR-5 ovarian, 50.8%; in the experiment with OVCAR-4 ovarian, 82.4%; with SK-OV-3 ovarian it was 69%; in the experiment with IGROV1 ovarian it was 85.7%; with OVCAR-3 ovarian, 92.4%. For the same molecule, the growth in the experiment with HS 578T breast was 87.5%; in the experiment on NCI/ADR-RES ovarian it was 96.9%; in the experiment with T-47D breast, 64.7%; in the experiment on BT-549 breast it was 91.7%; in the experiment with MDA-MB-435 melanoma, 94.9%; in the experiment with SW-620 colon, 92.1%. The growth was 80% in the experiment with MCF7 breast, 91.3% in the experiment with HCT-116 colon, 117% in the experiment on HCC-2998 colon and 98.3% in the experiment on KM12 colon.

With `O=CCCCC(O)C=O` (stereo not drawn), the growth in the experiment on OVCAR-8 ovarian was 106%; in the experiment on OVCAR-5 ovarian, 106%; in the experiment on OVCAR-4 ovarian, 103%; in the experiment with SK-OV-3 ovarian, 104%; in the experiment on IGROV1 ovarian, 108%; in the experiment on HS 578T breast, 98.1%. Besides, the growth in the experiment with NCI/ADR-RES ovarian was 99.2%; with T-47D breast, 95.9%; with BT-549 breast, 112%; in the experiment with MDA-MB-435 melanoma, 105%; in the experiment on SW-620 colon it was 96.9%; with MCF7 breast it was 98.9%. Moreover, the growth in the experiment on HCT-116 colon was 109%; in the experiment on HCC-2998 colon it was 105%; with KM12 colon, 103%.

Consider `CCCCN1CCN(c2ccc3nc(-c4ccc5nc(-c6ccc(C(F)(F)F)cc6)[nH]c5c4)[nH]c3c2)CC1`, for which the growth in the experiment on RPMI-8226 leukemia is -35.3% (active); in the experiment on OVCAR-5 ovarian it was -89.2% (active); in the experiment with OVCAR-4 ovarian it was -84.2% (active); with IGROV1 ovarian, -82.3% (active); with OVCAR-3 ovarian, -96.7% (active); with HS 578T breast it was -64.3% (active). Moreover, the growth with T-47D breast is -37.3% (active); with BT-549 breast it was -53.2% (active); in the experiment with MDA-MB-435 melanoma it was -85.3% (active); in the experiment with SW-620 colon, -76.9% (active); in the experiment with MCF7 breast, -74.3% (active); in the experiment with HCT-116 colon, -70.7% (active). Also, the growth with HCC-2998 colon was -84% (active); with KM12 colon it was -88.3% (active).

Take `CCOC(=O)c1sc(-c2ccc(OS(=O)(=O)C[C@]34CCC(CC3=O)C4(C)C)c(C=O)c2)nc1C`: the growth in the experiment on OVCAR-8 ovarian is 11.6%; with OVCAR-5 ovarian, 46.9%; in the experiment with OVCAR-4 ovarian it was 18.6%; in the experiment on SK-OV-3 ovarian it was 46%; with IGROV1 ovarian, -21.8% (active); in the experiment on OVCAR-3 ovarian, -5% (active). Further, the growth is 31.6% with HS 578T breast; 11% in the experiment on NCI/ADR-RES ovarian; -13.5% (active) in the experiment with BT-549 breast; 7.61% (active) with MDA-MB-435 melanoma; 10.5% in the experiment on SW-620 colon; 2% (active) with MCF7 breast. The growth is 5.89% (active) with HCT-116 colon, 66.4% in the experiment on HCC-2998 colon and 7.78% (active) in the experiment with KM12 colon.

Take `COc1ccccc1N1CCN(C(CNS(=O)(=O)c2ccc(Cl)cc2)c2cccnc2)CC1` (stereo not drawn): the growth in the experiment on RPMI-8226 leukemia was 27.5%; in the experiment on OVCAR-5 ovarian, 113%; in the experiment on SK-OV-3 ovarian it was 108%; with OVCAR-3 ovarian it was 75.4%; in the experiment on HS 578T breast, 88.3%; in the experiment on NCI/ADR-RES ovarian, 93.9%. In addition, the growth in the experiment on T-47D breast was 102%; in the experiment with BT-549 breast, 84.9%; in the experiment with MDA-MB-435 melanoma it was 86.6%; with SW-620 colon, 101%; in the experiment on MCF7 breast it was 78.3%; with HCT-116 colon, 82.6%. The growth is 88% in the experiment on HCC-2998 colon and 61.4% in the experiment with KM12 colon.

On to `S=C1CCCC(=S)N1`, for which the growth is 105% with OVCAR-8 ovarian; 100% in the experiment on OVCAR-5 ovarian; 104% with OVCAR-4 ovarian; 91.6% in the experiment with SK-OV-3 ovarian; 107% in the experiment with IGROV1 ovarian; 112% in the experiment with OVCAR-3 ovarian. Besides, the growth with HS 578T breast was 99.8%; in the experiment on NCI/ADR-RES ovarian, 99.5%; with BT-549 breast it was 102%; in the experiment on MDA-MB-435 melanoma, 106%; in the experiment on SW-620 colon it was 105%; in the experiment with MCF7 breast, 105%. Further, the results for the growth in the experiment on HCT-116 colon, with HCC-2998 colon and in the experiment on KM12 colon were 102%, 111% and 105%, respectively.

Regarding `Cc1cccc2c(=O)c3c(sc12)c(N1CCNCC1)nc1ccccc13`, the growth in the experiment with RPMI-8226 leukemia is 7.41% (active); in the experiment on OVCAR-5 ovarian, 90.2%; with OVCAR-4 ovarian, 73.9%; with IGROV1 ovarian, 33.6%; with OVCAR-3 ovarian it was 63.7%; in the experiment on HS 578T breast, 73%. Also, the growth in the experiment with T-47D breast is 86.9%; with BT-549 breast it was 80%; in the experiment on MDA-MB-435 melanoma, 62.5%; in the experiment on SW-620 colon, 27.6%; in the experiment on MCF7 breast, 26.7%; with HCT-116 colon, 26.9%. The growth in the experiment with HCC-2998 colon is 47.5%; with KM12 colon, 51.3%.

On to `COC(=O)c1cc2c(n1Cc1ccccc1)-c1oncc1CCC2`, for which the growth in the experiment on RPMI-8226 leukemia was 49.8%; in the experiment on OVCAR-5 ovarian, 87.8%; in the experiment with SK-OV-3 ovarian it was 93.7%; in the experiment on OVCAR-3 ovarian, 65.2%; in the experiment on HS 578T breast, 78.2%; in the experiment with NCI/ADR-RES ovarian, 40.3%. In addition, the growth in the experiment with T-47D breast is 74.9%; in the experiment with BT-549 breast, 79.6%; with MDA-MB-435 melanoma, -13% (active); in the experiment on SW-620 colon it was 34.7%; in the experiment with MCF7 breast it was 40.8%; with HCT-116 colon it was 57.4%. For the same molecule, in the experiment on KM12 colon, the growth was 63%.

On to `O=Nc1c(O)ccc2ccccc12.O=Nc1c(O)ccc2ccccc12.O=Nc1c([O-])ccc2ccccc12.[Fe+3]`, for which the growth with OVCAR-8 ovarian is 98.4%; in the experiment with OVCAR-5 ovarian it was 109%; with OVCAR-4 ovarian, 104%; in the experiment with SK-OV-3 ovarian, 112%; in the experiment on IGROV1 ovarian, 91.1%; with OVCAR-3 ovarian, 102%. Also, the growth was 113% in the experiment on HS 578T breast; 104% with NCI/ADR-RES ovarian; 104% with T-47D breast; 103% with BT-549 breast; 109% in the experiment with MDA-MB-435 melanoma; 97.3% with SW-620 colon. Moreover, the growth in the experiment on MCF7 breast was 89.2%; in the experiment with HCT-116 colon, 97.1%; in the experiment with HCC-2998 colon it was 113%; with KM12 colon, 116%.
